Only some compounds are listed: those with a hit (about 5.8% of all), similar ones and a draw of the others.
MCF10A rerep: induces DNA re-replication in MCF 10a normal breast cells; Potency, µM (top dose mostly 46.1 µM), most hits filed as activators; hit rate 2.9% among 350,000; MCF 10A DNA re-replication, Hoechst nuclear intensity, 48 h; note: nearly all actives have a fitted effect of over 50% in size
KB-V1 cytotox: kills drug-selected multidrug resistant KB-V1 cells. KB-V1 MDR cells viability, CellTiter-Glo, 72 h. Potency, µM (doses to about 46.1 µM), usual class: cytotoxic. hit rate 3.4% among 400,000. AID 1347076; note: nearly all actives have a fitted effect of over 60% in size
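Potencies derive from concentration-effect curves fitted to normalized luminescence (CellTiter-Glo) of KB-V1 cells treated for 72 h at 37 degrees C in phenol-red-free DMEM containing 10% FBS.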
SW480 rereplic: induces DNA re-replication in SW480 colon adenocarcinoma cells; hit rate 1.8% among 340,000; SW480 DNA re-replication, Hoechst DNA content imaging, 48 h; Potency, µM (doses to about 46.1 µM), hits mostly activators; note: nearly all actives have a fitted effect of over 55% in size
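Quantitative HTS format with DMSO vehicle controls; 48 hr drug incubation at 37 C, then 40 min Hoechst staining and scanning imager measurement at 405 nm excitation.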
KB-3-1 cytotox: KB-3-1 parental cell cytotoxicity. KB-3-1 viability, CellTiter-Glo ATP luminescence, 72 h. Potency, µM (highest dose often 46.1 µM), actives largely listed as cytotoxic. hit rate 1.4% among 400,000. AID 1347075; note: nearly all actives have a fitted effect of over 60% in size
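KB-3-1 cells, DMEM (no phenol red) + 10% FBS; compound by pin transfer, 72 h, 37 °C. Readout: CellTiter-Glo luminescence after 10 min. Data normalized, curve-fitted.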
ALOX12 inh: ALOX12 (human) lipoxygenase inhibition | P18054 | AID 1671190 | Potency, µM (series often up to 108 µM), actives largely listed as inhibitors | purified 12hLO, xylenol orange hydroperoxide absorbance | hit rate 1.1% among 580,000
Target sequence (P18054 whole entry, looked up): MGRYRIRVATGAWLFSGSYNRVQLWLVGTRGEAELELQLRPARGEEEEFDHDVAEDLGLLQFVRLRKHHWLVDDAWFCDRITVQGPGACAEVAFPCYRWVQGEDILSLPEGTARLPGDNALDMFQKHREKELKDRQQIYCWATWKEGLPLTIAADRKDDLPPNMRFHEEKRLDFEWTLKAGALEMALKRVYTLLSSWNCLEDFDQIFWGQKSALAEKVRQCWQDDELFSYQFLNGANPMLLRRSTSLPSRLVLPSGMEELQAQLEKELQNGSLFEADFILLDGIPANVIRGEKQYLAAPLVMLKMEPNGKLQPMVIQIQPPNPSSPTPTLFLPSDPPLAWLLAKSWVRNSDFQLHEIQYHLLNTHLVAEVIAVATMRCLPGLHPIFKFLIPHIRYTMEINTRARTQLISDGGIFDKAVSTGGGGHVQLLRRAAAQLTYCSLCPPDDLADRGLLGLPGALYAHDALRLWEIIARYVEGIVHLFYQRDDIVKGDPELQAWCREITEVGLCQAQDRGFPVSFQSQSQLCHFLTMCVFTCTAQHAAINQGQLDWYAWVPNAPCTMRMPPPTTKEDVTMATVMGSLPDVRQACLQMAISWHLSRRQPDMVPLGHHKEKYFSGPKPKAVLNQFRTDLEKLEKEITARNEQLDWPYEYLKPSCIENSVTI
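Purified human 12hLO at 150 nM in 25 mM Hepes, 0.01% Triton X-100, pH 7.0, preincubated 15 min at room temperature with compound. Reaction started with 40 uM arachidonic acid, 30 min at room temperature. Hydroperoxide measured by Fe-xylenol orange, 573/405 nm absorbance ratio.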
PINK1 modulator: modulators of PINK1 expression; PINK1 immunofluorescence, high-content cytometry, 24 h; hit rate 0.2% among 410,000; Potency, µM (titrated, usually from 76.6 µM), usual class: activators; AID 624263; active = well fitted activation curve with a large enough effect; inconclusive = small, poorly fitted or top-dose-only effect; cell line not stated here; note: nearly all actives have a fitted effect of over 65% in size
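Stable cell line treated 24 h with compounds at 5 concentrations (CCCP controls), then fixed and immunostained for PINK1 plus nuclear and cell stains; PINK1 immunofluorescence quantified by laser-scanning microplate cytometry.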
Of the large screens only hits and unclear results are named; the others gave an inactive call. Unless noted, calls come from the whole dose curve; as a rule, active = well fitted curve in the direction sought with a large enough effect; inconclusive = small, poorly fitted or top-dose-only effect, or another doubt; inactive = no such curve, though single readings can be large; an effect the other way counts as inactive or inconclusive.

COC(=O)C1C(O)=C(C=Nc2ccccc2)C(=O)CC1(C)C (stereo unspecified)	none
CCC(C)NC(=O)c1ccc(COc2ccccc2Cl)cc1 (stereo unspecified)	KB-V1 cytotox 21µM
CS(=O)(=O)NCCc1ccc(C(=O)O)cc1	none (no result: MCF10A rerep, KB-V1 cytotox, SW480 rereplic, KB-3-1 cytotox, PINK1 modulator)
C/C(=N\OC(=O)c1ccc(F)cc1F)c1ccc(F)cc1F	none (no result: MCF10A rerep, KB-V1 cytotox, SW480 rereplic, KB-3-1 cytotox, PINK1 modulator)
CCOC(=O)C(CC)(CC)C(=O)/C=C/c1cccc(Br)c1	MCF10A rerep 18µM, KB-V1 cytotox inconclusive, SW480 rereplic inconclusive, KB-3-1 cytotox inconclusive
COc1ccc2nc(N=Nc3ccc(O)c4ccccc34)sc2c1	MCF10A rerep 8.2µM, KB-V1 cytotox inconclusive, SW480 rereplic inconclusive, KB-3-1 cytotox inconclusive
Cc1nc(CN2CCCC(CCc3ccccc3C(F)(F)F)C2)no1 (stereo unspecified)	none (no result: MCF10A rerep, KB-V1 cytotox, SW480 rereplic, KB-3-1 cytotox, PINK1 modulator)
CN1CCC(Nc2ncc3ncnc(Nc4ccc(F)c(Cl)c4)c3n2)CC1	MCF10A rerep 3.3µM, SW480 rereplic 13µM, ALOX12 inh inconclusive (no result: KB-V1 cytotox, KB-3-1 cytotox, PINK1 modulator)
Cc1cc2nn(-c3ccc(F)cc3)nc2cc1N	MCF10A rerep 21µM, SW480 rereplic 21µM
COc1ccc(-n2c(SCC(=O)c3c[nH]c(C(=O)N4CCCC4)c3)nnc2-c2ccncc2)cc1	none (no result: MCF10A rerep, KB-V1 cytotox, SW480 rereplic, KB-3-1 cytotox, PINK1 modulator)
Oc1ccccc1C1=Nc2ccccc2N=C(c2cccs2)C1	MCF10A rerep inconclusive, KB-V1 cytotox 23.1µM
Cc1ccc([N+](=O)[O-])cc1S(=O)(=O)N(C)N=Cc1cnc2ccc(Br)cn12	ALOX12 inh 8.63µM (no result: MCF10A rerep, KB-V1 cytotox, SW480 rereplic, KB-3-1 cytotox, PINK1 modulator)
CCOCCCn1c(=N)c(C(=O)NCCN2CCOCC2)cc2c(=O)n3cccc(C)c3nc21	MCF10A rerep 2.9µM
O=C1c2ccccc2C(=O)N1Nc1ccccc1	MCF10A rerep inconclusive
Cc1ccc(CNc2nc(C)nc3sc4c(c23)CCC4)cc1	KB-V1 cytotox 8.2µM
O=C(Cc1c(Cl)cccc1Cl)NCCc1ccc(Cl)cc1	none
O=C(CCl)NCc1c(Cl)cccc1-n1cccc1	MCF10A rerep 18µM
COc1ccc(C(=O)N[C@@H]2CCC[C@@H]2C(=O)N2CCN(c3cc(C)ccc3C)CC2)cc1	none (no result: MCF10A rerep, KB-V1 cytotox, SW480 rereplic, KB-3-1 cytotox, PINK1 modulator)
COc1ccc(-c2csc(NC(C)=O)n2)cc1OC	none
Cc1ccc(NC(=O)N2N=C(c3ccc(F)cc3)CC2c2ccc(F)cc2)cc1 (stereo unspecified)	KB-V1 cytotox 23.1µM, SW480 rereplic 5.17µM, PINK1 modulator inconclusive
COc1ccccc1OCC(=O)OCC(=O)c1cc(Cl)ccc1Cl	none (no result: MCF10A rerep, KB-V1 cytotox, SW480 rereplic, KB-3-1 cytotox, PINK1 modulator)
Cc1ccc(Cl)cc1NC(=O)C1CCCN1S(=O)(=O)c1ccc(-c2ccc(=O)[nH]n2)s1 (stereo unspecified)	MCF10A rerep inconclusive, SW480 rereplic 4µM, KB-3-1 cytotox inconclusive
OC(c1ccccn1)c1c[nH]c2ccccc12 (stereo unspecified)	ALOX12 inh inconclusive
O=S(=O)(Nc1nc2ccccc2nc1NCc1ccc(Cl)cc1)c1cccc2nsnc12	none (no result: MCF10A rerep, KB-V1 cytotox, SW480 rereplic, KB-3-1 cytotox, PINK1 modulator)
COc1ccc(N2CCN(C3C(=O)Nc4ccccc4-n4nnnc43)CC2)cc1 (stereo unspecified)	KB-V1 cytotox inconclusive (no result: MCF10A rerep, SW480 rereplic, PINK1 modulator)
Cc1cc(NS(=O)(=O)c2ccc(NC(=S)NC(=O)c3cccnc3)cc2)no1	SW480 rereplic 3.3µM, ALOX12 inh inconclusive
O=C1C2C3C=CC(CC3)C2C(=O)N1/N=C/c1ccc(O)c(O)c1 (stereo unspecified)	MCF10A rerep inconclusive
COC(=O)C1C(=O)CC(C)(O)C(C(=O)OC)C1c1ccc(F)cc1 (stereo unspecified)	none (no result: MCF10A rerep, KB-V1 cytotox, SW480 rereplic, KB-3-1 cytotox, PINK1 modulator)
Cc1nc(N2CCC(C)CC2)c2c(C)c(C(=O)Nc3ccccc3C(F)(F)F)sc2n1	MCF10A rerep 9.2µM, PINK1 modulator inconclusive
Cc1ccc(Cl)cc1N(C)C(=O)Cn1ncc2c([nH]c3ccccc32)c1=O	MCF10A rerep inconclusive, SW480 rereplic 20.6µM
COc1ccc(-c2nc(C)ncc2-c2ccccc2)c(O)c1	MCF10A rerep inconclusive
CCCC(C)NC(=O)CN(c1cccc(OC)c1)S(C)(=O)=O (stereo unspecified)	none (no result: MCF10A rerep, KB-V1 cytotox, SW480 rereplic, KB-3-1 cytotox, PINK1 modulator)
O=C(O)c1ccccc1C(=O)N1CCN(Cc2ccc3c(c2)OCO3)CC1	none
COc1ccccc1N1CCN(c2nccnc2SCC(=O)Nc2cccc(Cl)c2C)CC1	none (no result: MCF10A rerep, KB-V1 cytotox, SW480 rereplic, KB-3-1 cytotox, PINK1 modulator)
Cc1nn2c(c1-c1ccccc1-c1ccccc1)N(Cc1ccc(C(=O)O)s1)CCC2	none (no result: MCF10A rerep, KB-V1 cytotox, SW480 rereplic, KB-3-1 cytotox, PINK1 modulator)
CCCCC1CCC(C(=O)Oc2ccc(C=O)c(O)c2)CC1 (stereo unspecified)	none (no result: MCF10A rerep, KB-V1 cytotox, SW480 rereplic, KB-3-1 cytotox, PINK1 modulator)
